# Measurements reported in PubChem BioAssay.
# Activity calls are given as the source filed them.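 Rule for the calls: active = inhibition above 20% together with a positive visual image hit; inconclusive = visual image hit but inhibition not above 20%; inactive = no visual image hit.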
# Assay: inhibitors of TNFa-induced NFkB p65 translocation, primary screen, imaging, HUVEC, MLSMR starter and 10KST1 sets (AID 438);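 note: compound added about 3h40 before a 20 min TNFalpha stimulation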;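 for inhibition: signal is the nuclear over cytoplasmic p65 intensity ratio per well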
# Conditions: HUVEC TNFa-induced p65 nuclear translocation; cell count: measured here: nuclei count (cytotoxicity indicator), at 2.08 µM; inhibition: at 2 µM, stronger effect = higher value, 0% TNFa-plus-vehicle, 100% no-TNFa wells
Compound,inhibition,cell count
CCN1CCN(C(CNC(=O)c2ccc3c(c2)OCO3)c2cccnc2)CC1 (stereo not given),-13.5% (inactive),796
Cc1cccnc1-n1c(CCN2C(=O)c3ccccc3C2=O)nc2ccccc2c1=O,-5.4% (inactive),359
COc1cc2c(N3CCOCC3)cc(O)c(CC(=O)Nc3ccccc3)c2cc1OC,2.5% (inactive),217
Cc1ccc(-c2nc3cc(NC(=O)C(C)C)ccc3o2)cc1C,-5% (inactive),709
Cc1ccc(-c2nnc(N3CCN(C(=O)CN4C(=O)c5ccccc5C4=O)CC3)c3ccccc23)cc1,10.2% (inactive),375
Cc1cccc(OCC(=O)N(Cc2cccs2)C2CCS(=O)(=O)C2)c1C (stereo not given),2.4% (inactive),220
CCN(CC)C(=O)Cn1c(=O)n(Cc2ccccc2Cl)c2c1c(=O)n(C)c(=O)n2C,-6.4% (inactive),678
CCOc1ccccc1NC(=O)CCSc1nc2n[nH]c(C)c2c(=N)n1-c1ccccc1Cl,-10.2% (inactive),621
COc1ccc(N2C(=O)CCC(C(=O)N3CCCCC3)C2c2ccc(OC)c(OC)c2)cc1 (stereo not given),-1.9% (inactive),164
COCCNC(=O)C(c1ccc(O)cc1)N(Cc1ccco1)C(=O)CCC(=O)Nc1nccs1 (stereo not given),6.7% (inactive),474
C=CCN1C(=O)C2(/C(=C(\O)c3ccc4c(c3)OCCO4)C(=O)C(=O)N2CCCOC)c2ccccc21 (stereo not given),8.6% (inactive),390
COc1cc2[nH]c(=O)c(C(=O)NCCCN3CCCCC3)c(O)c2cc1OC,-24.5% (inactive),637
CCc1[nH]nc2c1C1(CCN(C(=O)OCc3ccccc3)CC1)C(C#N)=C(N)O2,0.6% (inactive),823
O=C(Nc1cccc2ccccc12)N1CCN(c2ccccc2)CC1,-6.4% (inactive),767
CC(=O)N1CCC(N(C(=O)Nc2ccc(C)c(C)c2)C2CCCC2)CC1,-3.1% (inactive),644
O=C1CCCc2nc(N3CCCCC3)sc21,-15.2% (inactive),629
C=CCOc1ccc(C2/C(=C(\O)c3c(C)[nH]c(C(=O)OC)c3C)C(=O)C(=O)N2CCN(C)C)cc1 (stereo not given),0.5% (inactive),462
Cc1cc(NC(=O)c2cccc(S(=O)(=O)N3CC(c4ccccc4)CC3=O)c2)no1 (stereo not given),-1.2% (inactive),873
CCN(CCCNC(=O)CC1Oc2ccc(C)cc2NC1=O)Cc1ccccc1 (stereo not given),5.1% (inactive),548
CN1CCc2nc(SCCOc3ccccc3)c(C#N)cc2C1,-4% (inactive),319

Compound,inhibition,cell count
COc1ccc(S(=O)(=O)N2CCC(C(=O)Nc3c(F)cccc3F)CC2)cc1,-9.2% (inactive),741
Cc1nc2ccc(NC(=O)NCc3ccco3)cc2s1,-2.2% (inactive),359
CCNc1ccc(C(=O)OCC)cc1NC(=O)c1cc(S(=O)(=O)N2CCOCC2)ccc1C,7.3% (inactive),772
CC1CCN(c2nc3c(c(=O)n(C)c(=O)n3C)n2Cc2ccccc2)CC1,-3.5% (inactive),666
O=C(Oc1cc2oc(=O)c3c(c2cc1Cl)CCCC3)c1ccco1,-14.1% (inactive),532
CCOC(=O)CNC(=O)CSc1nc(N)cc(N)n1,5.1% (inactive),434
CCCC(=O)C1=C(N(C)c2ccccc2)CC(C)(C)C(C(=O)OC)C1=O (stereo not given),-0.3% (inactive),429
CCOC(=O)c1ccc(N2C(=O)CC(N(C)CCc3ccc(OC)c(OC)c3)C2=O)cc1 (stereo not given),-7.1% (inactive),451
COc1ccc(C2=NOC(C(=O)NC3CCCCC3)C2)cc1OC (stereo not given),-14.3% (inactive),832
CCOC(=O)c1cc(CC)sc1NC(=O)CCC(=O)O,-3.2% (inactive),415
O=C(C1CCN(c2nnc(-n3cccc3)s2)CC1)N1CCOCC1,-2.9% (inactive),661
Cn1cc(Br)c(C(=O)NC2CCCCC2)n1,-5.1% (inactive),483
CC1NC2(C(=O)N(Cc3ccccc3)c3ccccc32)C2C(=O)N(c3ccccc3)C(=O)C12 (stereo not given),-5.3% (inactive),643
O=C1CC(N2CCN(C3CCc4ccccc4C3)CC2)C(=O)N1c1ccccc1 (stereo not given),4% (inactive),288
CCCOc1cccc(C(=O)Nc2cc(NC(=O)c3ccco3)ccc2OC)c1,3.8% (inactive),436
Cn1c(SCC(=O)Nc2ccc3c(c2)OCO3)nnc1-c1cnccn1,6.5% (inactive),656
CC1CCN(S(=O)(=O)c2cccc(C(=O)Nc3ccccn3)c2)CC1,-4.3% (inactive),338
CC(=O)Nc1ccc(N=Cc2nc(-c3ccc(C)cc3)oc2O)cc1,-11.6% (inactive),1080
CN(C(=O)C1CCCO1)c1nnc(-c2ccncc2)s1 (stereo not given),-2.1% (inactive),279
CCOC(=O)c1[nH]c(C)c(C(=O)NC)c1C,-1.3% (inactive),627
